{
  "source": "PubChem BioAssay AID2157",
  "about": "(National Center for Advancing Translational Sciences (NCATS), 2009)",
  "note": "Results filed as inconclusive are left out. Calls of active or inactive are those of the source. The call rests on the fitted dose curve; in most records, active means well fitted inhibition curve with a large enough effect; inconclusive means small, poorly fitted or top-dose-only effect; inactive means no such curve, though single readings can be large or run the other way.",
  "data": [
    {"target": "Polyunsaturated fatty acid lipoxygenase ALOX15 (Homo sapiens) (UniProt P16050)", "sequence (P16050 whole entry, looked up)": "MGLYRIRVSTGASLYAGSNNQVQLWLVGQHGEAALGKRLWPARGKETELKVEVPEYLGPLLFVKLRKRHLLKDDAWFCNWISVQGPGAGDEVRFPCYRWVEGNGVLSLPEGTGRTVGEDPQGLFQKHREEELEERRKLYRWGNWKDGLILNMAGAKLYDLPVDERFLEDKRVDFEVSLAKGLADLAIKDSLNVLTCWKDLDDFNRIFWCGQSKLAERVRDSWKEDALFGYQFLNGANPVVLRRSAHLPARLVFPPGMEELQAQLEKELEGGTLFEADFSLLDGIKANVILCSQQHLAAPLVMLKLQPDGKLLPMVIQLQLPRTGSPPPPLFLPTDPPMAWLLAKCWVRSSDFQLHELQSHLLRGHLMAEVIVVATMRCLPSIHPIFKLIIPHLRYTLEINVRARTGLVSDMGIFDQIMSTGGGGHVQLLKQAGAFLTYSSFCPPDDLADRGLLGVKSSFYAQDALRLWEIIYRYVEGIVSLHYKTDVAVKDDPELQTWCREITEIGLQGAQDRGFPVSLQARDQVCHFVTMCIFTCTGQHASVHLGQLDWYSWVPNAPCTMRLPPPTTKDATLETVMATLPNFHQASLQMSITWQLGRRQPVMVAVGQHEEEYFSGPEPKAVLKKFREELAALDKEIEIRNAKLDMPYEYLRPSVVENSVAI", "assay": "Confirmation qHTS Assay for Inhibitors of 15-hLO (15-human lipoxygenase)", "conditions": "purified enzyme, xylenol orange hydroperoxide absorbance; max response: active compounds read low", "source_text": "Assay Provider: Holman, T.R., University of California, Santa Cruz Screening Center PI: Austin, Christopher P. Screening Center: NIH Chemical Genomics Center Human lipoxygenase 15hLO-1 is a member of the closely related lipoxygenase family of enzymes which catalyze the site-specific oxidation of arachidonic acid to various hormone precursor molecules and as such is a candidate for drug development in a variety of disease areas, such as cancer and inflammation. Inhibition of 15hLO-1 activity was screened by utilizing arachidonic acid as a substrate. The extent of hydroperoxide product formation was measured by a secondary chromogenic reaction in which xylenol orange (XO, Sigma-Aldrich, cat. number 39,818-7) reacts with the ferric ions produced from the reaction between the hydroperoxide and ferrous ions. The Fe(III)-XO complex is characterized with red-shifted absorbance at 560 nm. A purified preparation of human 15hLO-1 was supplied by Professor Ted Holman, University of California, Santa Cruz. This assay includes some confirmation and follow-up compounds for related primary screening assay AID 887.\nAssay Protocol: Buffer: 25 mM Hepes pH 7.5, 0.01% Triton X-100. Reagents/Controls: Buffer in columns 3 and 4 as negative control (no enzyme). Substrate solution: 50 uM arachidonic acid (Sigma-Aldrich, St. Louis, MO) final concentration dispensed throughout the plate. Enzyme: 40 nM 15hLO-1 final concentration in columns 1, 2, 5-48. Column 1 is neutral (100% activity). Column 2 contained pin-transferred titration of NDGA (nordihidroguaiaretic acid, Sigma-Aldrich, N 5023, top concentration 10 mM in DMSO, then 1:2 dilution in duplicate). (Dilution factor: 23 nL into 4 uL.) Chromogenic detection reagent (divalent iron/xylenol orange, Fe-XO): 200 uM xylenol orange plus 300 uM ferrous ammonium sulfate prepared freshly in 50 mM sulfuric acid. Assay Steps: Three uL of enzyme were dispensed to 1536-well Greiner black clear bottom plates. Compounds and controls (23 nL) were transferred via Kalypsys PinTool. The plates were incubated for 15 min at room temperature, and then 1 uL of substrate solution was added to start the reaction. After room temperature incubation for 6 minutes, 4 uL of Fe-XO solution was added to each well followed by a short spin (1000 rpm, 15 sec) and the plates were then incubated for 30 min. The absorbance at 405 and 573 nm were measured using ViewLux (Perkin-Elmer) High-throughput CCD imager and absorbance protocol settings. The 573-to-405 absorbance ratio was used to compute reaction progress.", "values": [
      {"smiles": "Oc1ccc2ccccc2c1CNc1cnc2ccccc2c1", "Potency": "14.1 µM (active)"},
      {"smiles": "O=C(Cc1cc(=O)[nH][nH]1)N/N=C/C=C/c1ccccc1", "max response": "-11.2% (inactive)"},
      {"smiles": "Cc1ccc(OCC(=O)Nc2ccc(N3CCCC3)cc2)cc1C", "Potency": "15.8 µM (active)"},
      {"smiles": "COc1ccc(NC(=O)CSc2nc(O)cc(=O)n2-c2ccccc2OC)cc1", "max response": "-13.4% (inactive)"},
      {"smiles": "O=C(Nc1nc2n(n1)C(c1ccccc1)CC(c1ccc(Cl)cc1)N2)c1ccco1", "note": "(configuration not stated)", "max response": "-20.1% (inactive)"},
      {"smiles": "CCCCn1c(Cc2ccccc2)n[nH]c1=S", "max response": "-14.5% (inactive)"},
      {"smiles": "O=C(Nc1cccc(F)c1)N1CCCC2(CCN(C(=O)c3ccco3)CC2)C1", "max response": "-7.24% (inactive)"},
      {"smiles": "CCOc1ccc(NS(=O)(=O)c2ccc3[nH]cc(C(=O)N(CC)CC)c(=O)c3c2)cc1", "max response": "-12.4% (inactive)"},
      {"smiles": "Cc1c(N/C=C/C(=O)c2cccs2)c(=O)n(-c2ccccc2)n1C", "max response": "-25.2% (inactive)"},
      {"smiles": "Clc1ccc(-c2nnc(C3CCCCC3)o2)cc1", "max response": "-10.3% (inactive)"},
      {"smiles": "CCCC(=O)NC(c1ccco1)c1cc(Cl)c2cccnc2c1O", "note": "(configuration not stated)", "max response": "-17.9% (inactive)"},
      {"smiles": "CN1CCN(C(c2cccnc2)c2ccc3cccnc3c2O)CC1", "note": "(configuration not stated)", "max response": "-27.2% (inactive)"},
      {"smiles": "COCCSc1ccccc1C(=O)NCc1ccco1", "max response": "-26.5% (inactive)"},
      {"smiles": "COC(=O)c1ccc(C(=S)N2CCOCC2)cc1", "Potency": "15.8 µM (active)"},
      {"smiles": "NC(=O)c1cccc2c3c([nH]c12)CCCC3", "Potency": "10 µM (active)"},
      {"smiles": "Cc1noc(C)c1-c1nc(N(C)Cc2ccco2)c2ccccc2n1", "max response": "-25.4% (inactive)"},
      {"smiles": "O=C(C1=C(O)C(=O)N(Cc2ccco2)C1c1cccnc1)c1cc2ccccc2o1", "note": "(configuration not stated)", "max response": "-10.1% (inactive)"},
      {"smiles": "COc1cccc(-c2nccc(NCc3ccccc3OC)n2)c1", "Potency": "11.2 µM (active)"},
      {"smiles": "COc1cccc(-c2nc(NC3CCNCC3)c3ccccc3n2)c1", "max response": "-13.6% (inactive)"},
      {"smiles": "COC(=O)c1ccc2c(c1)C(=O)N(C1CCCCC1)C2=O", "max response": "-13.1% (inactive)"},
      {"smiles": "Cc1cc(/C=N/NC(=O)Cn2c3ccccc3c(=O)c3ccccc32)c(C)n1-c1ccccc1", "Potency": "11.2 µM (active)"},
      {"smiles": "O=C(Nc1nnc(-c2ccco2)s1)C1CCCCC1", "max response": "-11.3% (inactive)"},
      {"smiles": "CCOC(=O)c1c(NC(=O)CN2CCOCC2)sc2c1CCCC2", "Potency": "31.6 µM (active)"},
      {"smiles": "COc1ccccc1-n1c(SCC(=O)Nc2ccc(C)cc2)nc(O)cc1=O", "max response": "-8.11% (inactive)"},
      {"smiles": "CCC(=O)N(Cc1cc(=O)[nH]c2ccccc12)C1CCCCC1", "max response": "-6.49% (inactive)"},
      {"smiles": "Cc1cccc(CNc2ncnc3ccc(-c4ccc5c(c4)OCO5)cc23)c1", "max response": "-24.2% (inactive)"},
      {"smiles": "O=C(Nc1nnc(-c2ccccc2)o1)c1ccc(Cl)cc1", "max response": "-12.7% (inactive)"},
      {"smiles": "O=C1C2C3CCCC3=C3CCCC3C2C(=O)N1c1cccc(Cl)c1", "note": "(configuration not stated)", "Potency": "14.1 µM (active)"},
      {"smiles": "O=C(c1ccncc1)N1CCC2(CCCN(Cc3nccs3)C2)CC1", "max response": "-6.92% (inactive)"},
      {"smiles": "COc1ccc(OC)c(NC(=O)NC2(C(F)(F)F)Oc3ccccc3O2)c1", "max response": "-7.82% (inactive)"},
      {"smiles": "Cc1ccc(-c2ccc(/C=C3\\C(=O)ON=C3c3ccccc3)o2)c([N+](=O)[O-])c1", "Potency": "2.51 µM (active)"},
      {"smiles": "COc1ccccc1CNc1ncncc1-c1ccoc1", "Potency": "11.2 µM (active)"},
      {"smiles": "c1csc(C2Nc3cccc4cccc(c34)N2)c1", "Potency": "8.91 µM (active)"},
      {"smiles": "CC(=O)NCCNc1ncncc1-c1ccc(N(C)C)cc1", "max response": "-61.2% (inactive)"},
      {"smiles": "CN(C)CCC(=O)c1ccc(Cl)cc1", "max response": "-16.6% (inactive)"},
      {"smiles": "Clc1ccc(NNc2ccnc3cc(Cl)ccc23)cc1", "max response": "-9.48% (inactive)"},
      {"smiles": "Cc1cc(Nc2nnnn2-c2ccccc2)n(-c2ccc(Cl)cc2)n1", "max response": "-13% (inactive)"}
    ]}
  ]
}
